Activity calls are given as the source filed them. The calls were made as follows: active = hit-call score of the fitted dose curve at least 0.9, where 1 is the maximum; inactive = score below 0.9.
Target: human Zeta Chain of T Cell Receptor Associated Protein Kinase 70 (ZAP70), ZAP70 (gene 7535) (UniProt P43403)
Experiment: NVS_ENZ_hZAP70: NovaScreen (NVS) Enzymatic Assay for human Zeta Chain of T Cell Receptor Associated Protein Kinase 70 (ZAP70)
Procedure: NVS_ENZ_hZAP70 is a biochemical, single-readout assay that uses extracted gene-proteins in a cell-free assay. Measurements were taken 0 hour after chemical dosing in a 96-well plate.NVS_ENZ_hZAP70 is one of one assay component(s) measured or calculated from the NVS_ENZ_hZAP70 assay. It is designed to make measurements of enzyme activity, a form of enzyme reporter, as detected with fluorescence intensity signals by Fluorescence and electrophoretic mobility shift technology.Data from the assay component NVS_ENZ_hZAP70 was analyzed into 1 assay endpoint. This assay endpoint, NVS_ENZ_hZAP70, was analyzed in the positive analysis fitting direction relative to DMSO as the negative control and baseline of activity. Using a type of enzyme reporter, loss-of-signal activity can be used to understand changes in the enzymatic activity as they relate to the gene ZAP70. Furthermore, this assay endpoint can be referred to as a primary readout, because this assay has produced multiple assay endpoints where this one serves a enzymatic activity function. To generalize the intended target to other relatable targets, this assay endpoint is annotated to the kinase intended target family, where the subfamily is non-receptor tyrosine kinase. […]

human Zeta Chain of T Cell Receptor Associated Protein Kinase 70 (ZAP70), ZAP70 (gene 7535), sequence (P43403 whole entry, looked up): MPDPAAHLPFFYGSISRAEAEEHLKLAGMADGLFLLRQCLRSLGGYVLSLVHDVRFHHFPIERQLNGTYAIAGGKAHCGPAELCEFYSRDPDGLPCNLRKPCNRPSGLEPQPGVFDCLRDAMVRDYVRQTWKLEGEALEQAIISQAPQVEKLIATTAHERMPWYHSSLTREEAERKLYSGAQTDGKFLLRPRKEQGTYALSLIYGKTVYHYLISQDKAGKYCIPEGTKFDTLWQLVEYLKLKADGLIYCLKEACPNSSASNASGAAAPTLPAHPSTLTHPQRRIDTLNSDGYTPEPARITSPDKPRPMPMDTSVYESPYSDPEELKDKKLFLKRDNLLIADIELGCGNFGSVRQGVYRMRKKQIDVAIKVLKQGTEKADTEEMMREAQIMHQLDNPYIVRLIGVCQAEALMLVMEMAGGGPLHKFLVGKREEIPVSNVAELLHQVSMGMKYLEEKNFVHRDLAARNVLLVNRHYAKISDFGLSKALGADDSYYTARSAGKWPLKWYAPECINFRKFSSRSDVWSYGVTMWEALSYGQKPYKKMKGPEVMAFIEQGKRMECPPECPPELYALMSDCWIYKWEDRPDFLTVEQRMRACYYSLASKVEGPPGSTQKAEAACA

Question: For `O=S(=O)(O)C(F)(F)C(F)(F)C(F)(F)C(F)(F)C(F)(F)C(F)(F)C(F)(F)C(F)(F)F`, which AC50 is on record?
Answer: The AC50 was 12.3 µM (active).

Question: For `O=C(O)C(F)(F)C(F)(F)C(F)(F)C(F)(F)C(F)(F)C(F)(F)C(F)(F)F`, which outcome is on record?
Answer: Its outcome is “inactive”.

From PubChem BioAssay AID2283218 (EPA ToxCast)
